Only some compounds are listed: those with a hit (about 7.5% of all), similar ones and a draw of the others.
ELG1 genotox: inducers of genotoxicity in HEK293T ELG1-luciferase cells | HEK293T ELG1-luciferase reporter, luminescence, 16 h | Potency, µM (titrated, usually from 46 µM), for the others: top-dose activity change, positive = activation, usual class: activators | 1.3% of 330,000 active | AID 504466; also: % of control where 0% means no effect; nearly all actives have a fitted effect of over 60% in size
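16 hr compound incubation (37 °C, 5% CO2) of HEK293T cells carrying luciferase-tagged ELG1; luciferase then measured by ONE-Glo luminescence after 30 min at RT.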
Luc counter: blocks Kinase-Glo luciferase, a counter-screen artifact | Kinase-Glo luciferase, ATP luminescence, 8 min | Potency, µM (doses to about 38.3 µM), for the others: at the highest dose activity change, negative = inhibition, actives largely listed as inhibitors | Q27757 | 0.28% of 200,000 active; also: % is scaled to controls: 0 for no effect and ±100 for the full control effect; nearly all actives have a fitted effect of over 60% in size
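Compound is pinned into ATP-containing buffer (10 uM ATP, imidazole pH 7.2, 7 mM MgCl2). Kinase-Glo luciferase reagent is then added. Light output is recorded following an 8-min room-temperature incubation.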
FLuc counter: counter-screen for miR-21 project: firefly luciferase inhibitors or activators | purified FLuc, Km substrates, luminescence inhibition | Potency, µM (titrated, usually from 57.5 µM), without a hit: at the top dose activity change, negative = inhibition, actives largely listed as inhibitors | 6.9% of 360,000 active | AID 588342;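 also: plate controls were vehicle for no effect and reference inhibitor for full effect; nearly all actives have a fitted effect of over 55% in size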
Target sequence (P08659 whole entry, looked up): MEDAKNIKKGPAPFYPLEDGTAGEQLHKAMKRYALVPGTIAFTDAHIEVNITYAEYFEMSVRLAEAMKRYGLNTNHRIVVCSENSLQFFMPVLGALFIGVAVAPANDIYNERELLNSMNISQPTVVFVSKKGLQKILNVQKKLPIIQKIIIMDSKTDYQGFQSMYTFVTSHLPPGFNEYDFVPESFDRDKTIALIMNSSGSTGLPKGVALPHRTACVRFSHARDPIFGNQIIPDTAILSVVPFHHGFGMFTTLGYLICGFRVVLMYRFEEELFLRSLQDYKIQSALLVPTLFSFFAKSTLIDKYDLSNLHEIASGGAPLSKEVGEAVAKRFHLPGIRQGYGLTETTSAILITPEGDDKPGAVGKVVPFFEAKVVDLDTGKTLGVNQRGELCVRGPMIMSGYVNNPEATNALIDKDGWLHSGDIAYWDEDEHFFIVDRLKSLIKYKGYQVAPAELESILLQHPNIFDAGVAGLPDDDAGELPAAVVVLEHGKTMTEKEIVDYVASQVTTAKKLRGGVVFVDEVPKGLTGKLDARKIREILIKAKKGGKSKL
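Biochemical qHTS of compounds, final roughly 60 µM downward over six points, against 10 nM purified firefly luciferase using Km concentrations of substrates (10 uM D-luciferin, 10 uM ATP) in Tris acetate pH 7.5 buffer; luminescence output.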
Rab9 prom act: activators of Rab9 promoter. Huh7 Rab9 promoter-luciferase reporter, luminescence, 24 h. Potency, µM (titrated, usually from 9.22 µM), without a hit: at the top dose activation, negative = inhibition, actives largely listed as activators. 2.8% of 320,000 active. AID 485297; also: % of control where 0% means no effect; nearly all actives have a fitted effect of over 60% in size
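Huh7 reporter line, Rab9 promoter upstream of luciferase. Compound exposure 24 h at 37 °C in reduced-serum medium with 10% FBS. Read-out: luminescence.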
NPC1 promoter act: activates the NPC1 promoter | 2.4% of 320,000 active | Potency, µM (series often up to 9.22 µM), inactives show at the top dose activation, actives largely listed as activators | Huh7 NPC1 promoter luciferase reporter, 24 h; also: % of control where 0% means no effect; nearly all actives have a fitted effect of over 60% in size
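In 1536-well qHTS, Huh7 cells harboring an NPC1 promoter–luciferase construct received compound for 24 h; activation was quantified by luminescence following luciferase reagent addition.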
SMN2 splice up: SMN2 splice variant enhancement; HEK293 SMN2-luciferase splicing reporter, luminescence, 30-36 h; Potency, µM (titrated, usually from 46.1 µM), inactives show at the highest dose activity change, positive = activation, usual class: activators; 2.8% of 210,000 active; AID 1458; also: % of control where 0% means no effect; nearly all actives have a fitted effect of over 55% in size
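qHTS luciferase splicing reporter: luminescence rises when SMN2 exon 7 is included in transfected HEK293 cells. Compound exposure lasted 30-36 h at 37C, with 4.5 mM final sodium butyrate as control, followed by a ONE-Glo read.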
An asterisk follows results filed as active; ? = inconclusive; . = no result given. Calls follow the shape of the dose curve; as a rule, active = well fitted curve in the direction sought with a large enough effect; inconclusive = small, poorly fitted or top-dose-only effect, or another doubt; inactive = no such curve, though single readings can be large; an effect the other way counts as inactive or inconclusive. Potency is read from the fitted curve at half-maximal effect.

SMILES	ELG1 genotox	Luc counter	FLuc counter	Rab9 prom act	NPC1 promoter act	SMN2 splice up
CCC1=[N+](CC(=O)c2ccc(C)cc2)CCn2c(C)ccc21	12%	-2%	-1%	0.89µM*	2.2µM*	?
CC1CCC(NC(=O)CN2C(=O)NC(C)(C)C2=O)CC1 (stereo unspecified)	0.12µM*	.	-1%	-8%	1%	.
COc1cccc(C(=O)CSc2nccn2C)c1	?	.	17µM*	2.5µM*	1.6µM*	.
COc1ccc2nc(N3C(=O)CNC3=S)sc2c1	21µM*	.	2.4µM*	1.3µM*	3.5µM*	.
Cc1ccc(OCc2nc(-c3ccccn3)n[nH]2)cc1	7%	-6%	24µM*	?	?	?
COC(=O)Nc1nnc(/C=C/c2ccccc2)s1	?	-5%	5.4µM*	22%	19%	20µM*
O=c1[nH]c(COc2ccc(Br)cc2Cl)nc2ccccc12	7.3µM*	.	1.9µM*	3.5µM*	3.2µM*	.
O=[N+]([O-])c1ccc(NNC(=S)Nc2ccc(F)cc2)cc1	7%	-12%	19µM*	13%	22%	-55%
CCOc1ccc(NC(=O)Nc2cccn(Cc3ccccc3)c2=O)cc1	-1%	-4%	9.5µM*	0%	3%	-20%
O=C(Nc1nccs1)c1ccc(Cl)s1	?	-5%	?	?	?	0%
NCCC[C@@H](CC(=O)N[C@@H]1CCNC[C@H]1C(=O)N[C@H](CC(=O)N[C@@H](CCC(=O)O)CC(=O)O)Cc1ccccc1)NC(=O)C[C@H](Cc1c[nH]c2ccccc12)NC(=O)[C@@H]1CCCC[C@H]1N	.	0%	.	.	.	8%
Cc1ccc(N2CC(C(=O)OCc3nc(N)nc(Nc4ccccc4C)n3)CC2=O)cc1 (stereo unspecified)	2%	.	2%	-2%	-1%	.
COc1ccc(N2CCN(C(=O)CSc3nc(-c4ccccc4)no3)CC2)cc1	.	.	7%	.	.	.
Cn1c(SCc2ccc(F)cc2)nnc1-c1ccccn1	?	-3%	?	2.2µM*	4.5µM*	?
Cc1ccc(NC(=S)Nc2cccc(-c3n[nH]c(=S)o3)c2)cc1	15%	.	17µM*	?	-1%	.
Cc1c([N+](=O)[O-])cc(C(=O)Nc2ccc3ncccc3c2)cc1[N+](=O)[O-]	1%	.	-1%	8%	-1%	.
COc1cccc(-n2c(SCC(=O)c3ccc(Cl)cc3)nc3c([nH]c4ccccc43)c2=O)c1	.	.	-3%	.	.	.
O=C(Nc1ccc(-c2ccc([N+](=O)[O-])cc2)cc1)c1ccccc1F	7%	-1%	0%	13%	14%	?
COc1ccc(CNC(=S)Nc2ccccc2F)cc1	-1%	.	-9%	8%	8%	.
CN(C)/C=C(/C#N)C(=O)c1cccc(Oc2ccc(C(C)(C)C)cc2)c1	-1%	-2%	15µM*	-3%	0%	-23%
COc1ccc(C(=O)c2ccccc2)c(O)c1O	.	-2%	.	.	.	5%
COc1ccccc1Nc1ccc(C(=O)NC2CCCCC2)cn1	?	-6%	13µM*	1%	2%	-11%
COc1ccc(-c2cc(=O)n3[nH]cnc3n2)cc1	.	.	15µM*	.	.	.
N=c1nc(N)nc2n1NC(c1ccc(F)cc1)=CS2	16%	0%	15µM*	-2%	-1%	20%
CCN(Cc1ccccc1)C(=O)c1cc2c(=O)[nH]c3ccc(C)cc3c2s1	.	.	-9%	.	.	2%
SMILES	ELG1 genotox	Luc counter	FLuc counter	Rab9 prom act	NPC1 promoter act	SMN2 splice up
CC(C)c1ccc2nc3sc(C(=O)N4CCc5ccccc5C4)c(N)c3cc2c1	21%	-2%	17µM*	17%	13%	16%
COC(=O)c1nnc(C(=O)N(C)Cc2ccccc2)c2[nH]c3ccccc3c12	.	2%	.	.	.	1%
Cc1ccc(/C=N/NC(=O)c2c[nH]c3ccccc23)s1	14%	-1%	7.6µM*	0.56µM*	1.6µM*	13µM*
CCOC(=O)Cn1c(=O)n(CC2CCCO2)c2nc(-c3ccc(C(C)C)cc3)nc(C(N)=O)c21 (stereo unspecified)	.	.	-3%	.	.	.
O=C(Cc1cccs1)N/N=C/C=C/c1ccccc1	13%	-1%	-11%	?	?	?
CCC(=O)Nc1ccc2c(c1)OCCO2	1%	3%	-1%	0%	-5%	-2%
